PubChem BioAssay AID1851 (National Center for Advancing Translational Sciences (NCATS), 2009)
About 5,100 (32%) of roughly 16,000 compounds were called active. Roughly 25% stayed inconclusive and do not appear here. Some of the results follow. Unmarked numbers belong to inactive results. Calls come from the whole dose curve; as a rule, active = well fitted curve in the direction sought with a large enough effect; inconclusive = small, poorly fitted or top-dose-only effect, or effect the other way; inactive = no such curve, though single readings can be large or run the other way.
% is set by controls: 0 for no effect and ±100 for the full control effect.

Each molecule was assayed against Cytochrome P450 3A4 (Homo sapiens) (UniProt P08684) (assay: Cytochrome panel assay with activity outcomes). Conditions: recombinant CYP, pro-luciferin dealkylation, luminescence, p450-cyp3a4; series mostly up to 57.1 µM; activity, negative = inhibition: at the top concentration.
Cytochrome P450 3A4 (Homo sapiens), sequence (P08684 whole entry, looked up): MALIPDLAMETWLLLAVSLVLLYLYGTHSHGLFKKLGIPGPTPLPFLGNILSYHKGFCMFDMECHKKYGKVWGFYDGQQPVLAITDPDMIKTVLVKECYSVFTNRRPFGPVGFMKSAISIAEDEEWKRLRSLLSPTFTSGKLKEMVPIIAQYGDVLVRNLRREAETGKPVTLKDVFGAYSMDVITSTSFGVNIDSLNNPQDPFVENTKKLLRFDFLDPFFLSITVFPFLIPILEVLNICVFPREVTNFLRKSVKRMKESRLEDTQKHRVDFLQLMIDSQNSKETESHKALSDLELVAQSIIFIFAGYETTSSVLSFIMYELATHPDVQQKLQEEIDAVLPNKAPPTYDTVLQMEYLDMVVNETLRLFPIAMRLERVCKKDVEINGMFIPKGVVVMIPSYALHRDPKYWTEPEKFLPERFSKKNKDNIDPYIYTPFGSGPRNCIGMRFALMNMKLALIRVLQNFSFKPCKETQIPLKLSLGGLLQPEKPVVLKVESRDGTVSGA
`O=C(/C=C/c1ccc2ccccc2c1)c1ccoc1` was tested, and the “activity, negative = inhibition” value was -18.6%.
In the case of `O=C(OCc1nnc(-c2ccccc2)o1)c1ccc2c(c1)OCCO2`, the AC50 is reported as 20 µM (active).
`C[C@@](O)(CNS(=O)(=O)c1ccccc1)c1ccccc1` showed an activity, negative = inhibition of -21.9% [at 11.4 µM].
With `O=C1C(C2=NC(C(=O)O)C3C(=O)N(c4ccc(Cl)cc4)C(=O)C23)=C(O)c2ccccc21` (stereo unspecified) the AC50 was “inactive”.
With `CN(C)Cc1ccccc1-c1cncnc1NC1CC1` the AC50 was 12.6 µM (active).
`C=CCn1cc(/C=N\NC(=O)c2cc3c(ccc4ccccc43)o2)c2ccccc21` was tested, and the AC50 was 10 µM (active).
For `O=C1CS/C(=C\[N+](=O)[O-])N1c1ccc(OC(F)(F)F)cc1`, the “activity, negative = inhibition” value was -23.8%.
`Nc1ccc(S(=O)(=O)Nc2nccs2)cc1` was tested, and the “activity, negative = inhibition” value was -15.7% [at 25.6 µM].
For `COc1ccc(/C=N/N(C(C)=O)c2nc(-c3ccc(C)cc3)cs2)cc1`, the “activity, negative = inhibition” value was 3.8%.
`COc1ccc(CNc2ncncc2-c2ccccc2C)c(OC)c1` was tested, and the AC50 was 0.398 µM (active).
Molecule `O=C(NCCN1CCOCC1)c1csc2c1CCCCC2` has an activity, negative = inhibition of -7.18% [at 2.29 µM].
With `CC(C)=NNc1ncnc2nc[nH]c12` the activity, negative = inhibition was 4.57% [at 11.4 µM].
With `O=C(CO)N/N=C/c1ccccc1F` the “activity, negative = inhibition” value was -1.22%.
For `NC(=O)C1(N2CCCCC2)CCN(C(=O)c2ccc(-n3cnnn3)cc2)CC1`, the “activity, negative = inhibition” value was -3.2%.
In the case of `Cc1ccc(C(=O)Nc2ccc(N3CCOCC3)nc2)cc1`, the “activity, negative = inhibition” value is reported as -10.3%.
In the case of `CCOC(=O)c1cc2c(ccn2C)n1CC(=O)N1CCCC(C)C1` (stereo unspecified), the AC50 is reported as 14.1 µM (active).
In the case of `COc1ccc(-n2c(=O)c(-c3cccc(F)c3)nc3cncnc32)cc1`, the AC50 is reported as 20 µM (active).
With `CC(C)N(Cc1ccccc1)S(=O)(=O)c1n[nH]c(C(C)(C)C)n1` the “activity, negative = inhibition” value was -24.5% [at 11.4 µM].
`O=C(Cn1c(-c2cscn2)nc2ccccc21)Nc1cc(F)ccc1F` was tested, and the AC50 was 14.1 µM (active).
`COc1ccccc1CN1CCC2(CC1)CCN(S(C)(=O)=O)CC2` was tested, and the “activity, negative = inhibition” value was -21.7%.
In the case of `CCn1cc(-c2nnnn2-c2ccc(Cl)cc2)c(=O)c2ccccc21`, the AC50 is reported as 12.6 µM (active).
With `COc1ccc(C2/C(=C(/O)c3ccccc3)C(=O)C(=O)N2c2ccccn2)c(OC)c1` (stereo unspecified) the “activity, negative = inhibition” value was 1.16% [at 2.29 µM].
With `Cc1noc(C)c1C(=O)N1CCC[C@@]2(CCN(C(=O)NC(C)C)C2)C1` the “activity, negative = inhibition” value was -17.5%.
For `CSc1ccccc1N1CCN(C(=O)Nc2ccc3c(c2)NC(=O)CO3)CC1`, the “activity, negative = inhibition” value was 8.81%.
With `O=[N+]([O-])c1ccc(C2=Nn3c(nnc3-c3ccc(Cl)cc3)SC2)o1` the activity, negative = inhibition was -12.1% [at 11.4 µM].
Work on `Cc1ccc(C)c(Nc2nc3nonc3nc2N2CCOCC2)c1` yielded an activity, negative = inhibition of -12.1% [at 2.29 µM].
With `NCCSC[C@H](N)C(=O)O` the activity, negative = inhibition was -7.49% [at 11.4 µM].
In the case of `O=C(NCCO[N+](=O)[O-])c1cccnc1`, the “activity, negative = inhibition” value is reported as -5.81%.
`CC(C)Oc1ccc(CSC(=N)N)cc1` was tested, and the “activity, negative = inhibition” value was -3.82%.
With `O=C(CNC(=O)c1ccco1)OCc1c(F)cccc1Cl` the “activity, negative = inhibition” value was -10.2% [at 2.29 µM].
In the case of `COC(=O)/C=C/CSC1=N/C(=C/c2ccc(-n3cncn3)cc2)C(=O)N1`, the AC50 is reported as 2 µM (active).
For `Cc1ccc(-n2c(-c3ccccc3)cc(=O)nc2C)cc1`, the “activity, negative = inhibition” value was -14.5%.
In the case of `Cc1ccc2nc(-c3cccnc3)oc2c1`, the AC50 is reported as 39.8 µM (active).
`Cc1ncc([N+](=O)[O-])n1CCOC(=O)NC(NCc1ccccc1)C(Cl)(Cl)Cl` (stereo unspecified) was tested, and the AC50 was 15.8 µM (active).
In the case of `C/C(CCN1CCCc2nc(C)c(C)cc21)=N\O[C@@H](C)c1cn([C@H](CO)Cc2ccccc2)nn1`, the AC50 is reported as 2 µM (active).
`C=CCNC(=O)c1ccc2nc(-c3ccccc3)c(-c3ccccc3)nc2c1` was tested, and the AC50 was 7.08 µM (active).
In the case of `COc1ncc2nc(-c3cccs3)c(=O)n(Cc3ccc(F)cc3)c2n1`, the AC50 is reported as 3.16 µM (active).
`CC(C)C(NS(=O)(=O)c1cccs1)C(=O)NCCN1CCN(c2ccccc2)CC1` (stereo unspecified) was tested, and the AC50 was 5.01 µM (active).
With `O=C(O)C1C2C=CC3(CN(Cc4ccccn4)C(=O)C13)O2` (stereo unspecified) the “activity, negative = inhibition” value was -6.39%.
With `COc1ccc(CNC(=O)Cc2csc(Nc3nc(=S)[nH]c4ccccc34)n2)cc1` the AC50 was 1.26 µM (active).
`c1ccc2sc(N3CCN(Cc4ccc5c(c4)OCO5)CC3)nc2c1` was tested, and the AC50 was 0.631 µM (active).
In the case of `COC(=O)[C@@]1(Cc2ccc(OC)cc2)[C@H]2c3cc(C(=O)N4CCCC4)n(Cc4ccc(C(F)(F)F)nc4)c3C[C@H]2CN1C(=O)c1ccccc1`, the AC50 is reported as 3.16 µM (active).
Work on `CCOc1ccc(C(C)=O)cc1N1C(=O)C2C3C=CC(O3)C2C1=O` (stereo unspecified) yielded an activity, negative = inhibition of -20.8% [at 11.4 µM].
With `CCCNS(=O)(=O)c1ccc(OCC(=O)OC)cc1` the “activity, negative = inhibition” value was -2.12%.
In the case of `Cc1noc(C)c1-c1ccc2ncnc(N3CCN(C)CC3)c2c1`, the AC50 is reported as 25.1 µM (active).
With `COc1ccc(O[C@H]2C=C[C@@H](c3ccccc3)O[C@H]2COC(=O)CC/C(C)=N/O[C@@H]2O[C@H](COC(C)=O)[C@H](OC(C)=O)[C@H](OC(C)=O)[C@H]2OC(C)=O)cc1` the AC50 was 5.01 µM (active).
